Measurements reported in PubChem BioAssay AID1851 (National Center for Advancing Translational Sciences (NCATS), 2009).
Out of some 16,000 compounds screened, about 4,000 (25%) were called active. Inconclusive results (about 26%) are left out. The list is a sample of the results. Unmarked numbers belong to inactive results. The call rests on the fitted dose curve; in most records, active means well fitted curve in the direction sought with a large enough effect; inconclusive means small, poorly fitted or top-dose-only effect, or effect the other way; inactive means no such curve, though single readings can be large or run the other way.

Biological target: Cytochrome P450 2C9 (Homo sapiens) (UniProt P11712)
Sequence (P11712 whole entry, looked up): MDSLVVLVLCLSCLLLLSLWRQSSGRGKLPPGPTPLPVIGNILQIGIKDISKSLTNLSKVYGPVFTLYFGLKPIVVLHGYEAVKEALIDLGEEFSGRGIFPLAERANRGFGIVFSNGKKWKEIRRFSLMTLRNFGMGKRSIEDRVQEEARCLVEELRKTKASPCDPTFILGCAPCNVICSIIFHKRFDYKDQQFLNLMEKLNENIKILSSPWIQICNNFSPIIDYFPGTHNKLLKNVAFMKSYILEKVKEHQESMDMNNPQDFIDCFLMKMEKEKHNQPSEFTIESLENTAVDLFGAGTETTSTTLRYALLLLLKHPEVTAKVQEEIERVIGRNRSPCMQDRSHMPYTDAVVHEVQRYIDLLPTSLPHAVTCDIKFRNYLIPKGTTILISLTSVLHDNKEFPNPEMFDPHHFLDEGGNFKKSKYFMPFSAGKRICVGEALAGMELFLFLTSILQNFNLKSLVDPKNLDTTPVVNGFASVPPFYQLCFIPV
Assay: Cytochrome panel assay with activity outcomes
Settings: recombinant CYP, pro-luciferin dealkylation, luminescence, p450-cyp2c9; series mostly up to 57.1 µM; activity, negative = inhibition: at the top concentration
On the % scale 0 is the no-effect control and ±100 the full control effect.

Q: With `Nc1ccc(S(=O)(=O)NC(=O)c2ccccc2)cc1` as the molecule, how does the “activity, negative = inhibition” value read?
A: -4.1% [at 25.6 µM]

Q: How did the activity, negative = inhibition turn out when `CC(=O)OC[C@H]1O[C@@H](ON=C(C)C)[C@H](OC(C)=O)[C@@H](OC(C)=O)[C@H]1OC(C)=O` was run?
A: 6.05% [at 11.4 µM]

Q: `O=C(COc1cccc(NC(=O)c2cccc([N+](=O)[O-])c2)c1)c1ccc(Br)cc1` was tested. Which AC50 did it give?
A: 0.891 µM (active)

Q: How did the “activity, negative = inhibition” value turn out when `COc1ncc2nc(-c3cccc(C#N)c3)c(=O)n(CCC#N)c2n1` was run?
A: -2.35%

Q: How did the “activity, negative = inhibition” value turn out when `Cc1nn(Cc2ccc(Cl)cc2)c(C)c1NC(=O)Cn1nc([N+](=O)[O-])c(Cl)c1C` was run?
A: -19.6%

Q: `COC(=O)[C@](C)(N)Cc1ccc(O)cc1` was tested. Which “activity, negative = inhibition” value did it give?
A: 20%

Q: With `Cc1cc(C)cc(-n2nnnc2-c2cn(C)nc2C(F)(F)F)c1` as the molecule, how does the “activity, negative = inhibition” value read?
A: -29.6%

Q: For `O=c1ccn(-c2cccc(C(F)(F)F)c2)nc1-c1ccn(-c2ccccc2F)n1`, which AC50 is on record?
A: 10 µM (active)

Q: For `N[C@H](C(=O)O)c1ccc(C(=O)O)cc1`, which “activity, negative = inhibition” value is on record?
A: -2.88%

Q: For `COc1ccccc1C(=O)N/C(=C/c1ccc(Br)cc1)C(=O)NCC(=O)O`, which AC50 is on record?
A: 15.8 µM (active)

Q: With `CN(C)C(=O)c1ccc(-c2ccc3ncnc(Nc4ccc(F)cc4)c3c2)cc1` as the molecule, how does the activity, negative = inhibition read?
A: 6.1% [at 2.29 µM]

Q: For `CS(=O)(=O)Nc1cccc(-c2cc(NCc3ccccc3)ncn2)c1`, which “activity, negative = inhibition” value is on record?
A: 22.3% [at 2.29 µM]

Q: `O=C(NCc1ccccc1)C(c1ccc(F)cc1)N(Cc1ccco1)C(=O)c1ccccn1` (configuration not stated) was tested. Which AC50 did it give?
A: 15.8 µM (active)

Q: `O=C(O)c1ccc(CNCc2ccccc2)cc1` was tested. Which activity, negative = inhibition did it give?
A: 10.3% [at 11.4 µM]

Q: Which AC50 does the source give for `O=C(Nc1ccc(S(=O)(=O)N2CCOCC2)cc1)c1ccc(CN2CCc3ccccc3C2)cc1` here?
A: 8.91 µM (active)

Q: With `N#Cc1cc2[nH]c(=O)c(=O)[nH]c2cc1[N+](=O)[O-]` as the molecule, how does the “activity, negative = inhibition” value read?
A: -4.14%

Q: `C=C1CCO[C@@]2([C@H](O)[C@@](C)(O)CO)NC(=O)[C@]1(O)NC2=O` was tested. Which activity, negative = inhibition did it give?
A: 5.79% [at 11.4 µM]

Q: With `COc1ccccc1-c1nc(N(C)C)c2ccccc2n1` as the molecule, how does the “activity, negative = inhibition” value read?
A: -2.29% [at 2.29 µM]

Q: Which AC50 does the source give for `COc1ccc2[nH]cc(CCNc3ncnc4ccc(-c5ccc(C(=O)N(C)C)cc5)cc34)c2c1` here?
A: 0.251 µM (active)

Q: For `Cc1ccccc1-c1ccc2ncnc(N3CCN(C)CC3)c2c1`, which “activity, negative = inhibition” value is on record?
A: 20.6% [at 2.29 µM]

Q: How did the activity, negative = inhibition turn out when `COc1ccc(CNc2ncncc2-c2ccccc2CN(C)C)c(OC)c1` was run?
A: -5.35% [at 2.29 µM]

Q: Which “activity, negative = inhibition” value does the source give for `CN1CCN(c2ccncc2S(=O)(=O)N2CCN(C)CC2)CC1` here?
A: 14.6% [at 11.4 µM]

Q: Which AC50 does the source give for `CON/C=C(\C=Nc1ccccc1)c1ncc(C(F)(F)F)cc1Cl` here?
A: 7.94 µM (active)

Q: Which “activity, negative = inhibition” value does the source give for `CCC(=O)O[C@H](CC(=O)O)C[N+](C)(C)C` here?
A: -21.4%

Q: With `Nc1nc(Cl)cc(NCCO)n1` as the molecule, how does the activity, negative = inhibition read?
A: 2.74% [at 11.4 µM]

Q: How did the AC50 turn out when `COc1cccc(Cn2c(=O)c(-c3cccc(C#N)c3)nc3cnc(N4CCN(C)CC4)nc32)c1` was run?
A: inactive

Q: `COc1ccc(-n2c(=O)c(-c3cn(C)c4ccccc34)nc3cnc(OC)nc32)cc1` was tested. Which “activity, negative = inhibition” value did it give?
A: -6.46%

Q: Which “activity, negative = inhibition” value does the source give for `O=C(c1cc(C(F)(F)F)cc(C(F)(F)F)c1)N1CCC2(CCCN(c3ncccn3)C2)CC1` here?
A: -8.06%

Q: Which activity, negative = inhibition does the source give for `C/C(=C(/CCO)SSC[C@@H]1CCCO1)N(C=O)Cc1cnc(C)nc1N` here?
A: 15.4% [at 25.6 µM]

Q: How did the AC50 turn out when `COc1ccc(-c2cc(C(F)(F)F)n3nc(C(=O)N4CCCCC4)cc3n2)cc1` was run?
A: 25.1 µM (active)

Q: How did the activity, negative = inhibition turn out when `COc1cccc(-c2nc(Nc3ccncc3)c3ccccc3n2)c1` was run?
A: -24.2% [at 2.29 µM]

Q: With `O=C(O)Cc1c(O)ccc2ccccc12` as the molecule, how does the “activity, negative = inhibition” value read?
A: -24.2% [at 11.4 µM]

Q: Which “activity, negative = inhibition” value does the source give for `COc1cccc(-c2cc(NCc3ccccc3)ncn2)c1` here?
A: -1.27% [at 2.29 µM]

Q: How did the activity, negative = inhibition turn out when `CC(=O)NCCNc1cc(-c2ccccc2C)ncn1` was run?
A: 5.2% [at 2.29 µM]

Q: With `CCOc1cc(NC(=S)Nc2ccccc2)c(OCC)cc1NC(=O)c1ccc(OC)cc1` as the molecule, how does the AC50 read?
A: 1.78 µM (active)

Q: Which activity, negative = inhibition does the source give for `CC(=O)Nc1ccc(-c2cc(C(=O)O)c3cc4ccccc4cc3n2)cc1` here?
A: 4.42% [at 11.4 µM]

Q: For `CO[C@H]1COC(=O)[C@H](C)NC(=O)C/C=C\[C@@H](C)[C@H](OC)COC(=O)[C@@H](OCc2ccccc2)/C=C\[C@@H]1C`, which activity, negative = inhibition is on record?
A: -13.3% [at 11.4 µM]

Q: Which activity, negative = inhibition does the source give for `O=[N+]([O-])c1ccc2ncccc2c1CCc1c([N+](=O)[O-])ccc2ncccc12` here?
A: 13% [at 11.4 µM]

Q: With `C[C@@](Cc1ccc(O)c(O)c1)(NN)C(=O)O` as the molecule, how does the “activity, negative = inhibition” value read?
A: -12.5%

Q: With `Cc1nc(NS(=O)(=O)c2ccccc2C)c2c3c(sc2n1)CCC3` as the molecule, how does the AC50 read?
A: 2.51 µM (active)

Q: Which “activity, negative = inhibition” value does the source give for `CS(=O)(=O)Nc1cccc(-c2ccc3ncnc(Nc4ccccc4)c3c2)c1` here?
A: -12.6% [at 2.29 µM]

Q: For `Clc1ccc(CC[C@H](Cn2ccnc2)Sc2c(Cl)cccc2Cl)cc1`, which AC50 is on record?
A: 0.0126 µM (active)

Q: For `CN(C)C(=O)c1ccc(-c2nc(Nc3ccccc3)c3ccccc3n2)cc1`, which “activity, negative = inhibition” value is on record?
A: -13.3% [at 2.29 µM]

Q: Which AC50 does the source give for `Cn1c(=O)n(C)c2cc(/C=N/n3cnnc3)ccc21` here?
A: 2.24 µM (active)

Q: With `Cc1ccc(C)c(-c2cc(C(=O)NCc3cccs3)c3ccccc3n2)c1` as the molecule, how does the AC50 read?
A: 1.26 µM (active)

Q: For `COc1ccc(OC)c(C(=O)CSc2nnc(Cc3cccs3)n2CCc2ccccc2)c1`, which AC50 is on record?
A: 1.58 µM (active)

Q: `O=C(C1CCN(S(=O)(=O)N2CCOCC2)CC1)N1CCN(Cc2ccccc2)CC1` was tested. Which “activity, negative = inhibition” value did it give?
A: -10.1%
